The list is not random: actives were taken first. Their share in the collection is about 2.9%.
EPAC2 ant val: Validation qHTS for antagonist of cAMP-regulated guanine nucleotide exchange factor 4 (EPAC2) | 16,000 tested, 1.7% active | AID 1645886, 2021 | Potency, µM (series often up to 112 µM), hits mostly inhibitors | Rap guanine nucleotide exchange factor 4 (Homo sapiens), Q8WZA2 | EPAC2 Rap1B BODIPY-GDP exchange, fluorescence; also: nearly all actives have a fitted effect of over 40% in size
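Normalized against a 6.5 mM cAMP agonist control, compounds were tested on 100 nM EPAC2 exchanging Rap1B-bound BODIPY-GDP (250 nM) for 50 uM GDP. Fluorescence drop (ex 480, em 540 nm) was tracked at room temperature over 30 min at 5-min intervals.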
EPAC1 agonist: Validation qHTS for agonist of cAMP-regulated guanine nucleotide exchange factor 3 (EPAC1). AID 1645883, 2021. EPAC1 Rap1b BODIPY-GDP exchange, fluorescence. 16,000 tested, 1% active. Potency, µM, most hits filed as activators. Rap guanine nucleotide exchange factor 3 (Homo sapiens), O95398; also: nearly all actives have a fitted effect of over 70% in size
Target sequence (O95398 whole entry, looked up): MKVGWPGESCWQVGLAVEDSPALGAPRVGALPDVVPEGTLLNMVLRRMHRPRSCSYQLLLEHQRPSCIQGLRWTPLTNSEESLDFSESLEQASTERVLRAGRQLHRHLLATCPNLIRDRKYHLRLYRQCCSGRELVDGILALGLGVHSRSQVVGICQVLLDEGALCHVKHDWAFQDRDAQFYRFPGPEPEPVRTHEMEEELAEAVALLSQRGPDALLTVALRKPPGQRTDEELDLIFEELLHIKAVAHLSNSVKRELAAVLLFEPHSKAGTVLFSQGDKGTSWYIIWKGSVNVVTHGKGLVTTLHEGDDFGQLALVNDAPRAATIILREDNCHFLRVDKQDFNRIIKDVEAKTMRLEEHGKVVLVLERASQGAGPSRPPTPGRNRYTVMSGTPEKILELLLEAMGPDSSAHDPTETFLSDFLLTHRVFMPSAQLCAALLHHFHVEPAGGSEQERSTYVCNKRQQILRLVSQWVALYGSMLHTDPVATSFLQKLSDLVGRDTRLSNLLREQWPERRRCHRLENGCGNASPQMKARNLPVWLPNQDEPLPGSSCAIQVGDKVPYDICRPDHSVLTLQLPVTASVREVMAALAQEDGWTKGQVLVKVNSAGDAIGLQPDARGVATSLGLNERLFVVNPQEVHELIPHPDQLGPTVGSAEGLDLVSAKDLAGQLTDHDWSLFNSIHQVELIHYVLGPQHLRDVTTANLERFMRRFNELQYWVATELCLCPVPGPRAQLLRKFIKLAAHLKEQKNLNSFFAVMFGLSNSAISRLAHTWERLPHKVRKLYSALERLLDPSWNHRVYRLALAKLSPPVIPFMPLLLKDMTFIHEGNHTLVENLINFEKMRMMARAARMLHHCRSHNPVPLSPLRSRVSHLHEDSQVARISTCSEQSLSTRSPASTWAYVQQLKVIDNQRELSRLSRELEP
Of the large screens only hits and unclear results are named; the others gave an inactive call; ! = not active in a repeat. Calls follow the shape of the dose curve; as a rule, active = well fitted curve in the direction sought with a large enough effect; inconclusive = small, poorly fitted or top-dose-only effect, or another doubt; inactive = no such curve, though single readings can be large; an effect the other way counts as inactive or inconclusive.

COC(=O)c1ccccc1-c1cc(C)cc2c1OC(CNC(=O)c1ccn(C)n1)C2 (centres undefined)	EPAC2 ant val inconclusive
COc1ccccc1C1CN(Cc2cccc(O)c2)Cc2ccccc2O1 (centres undefined)	EPAC2 ant val inconclusive
NC(Cc1ccccc1)C(=O)O (centres undefined)	none
Cc1cn([C@H]2C[C@H](F)[C@@H](CO)O2)c(=O)[nH]c1=O	none
Cc1onc(-c2ccc3c(c2)OCO3)c1-c1ccc2[nH]ccc2c1	EPAC2 ant val inconclusive, EPAC1 agonist 100µM
CCn1nc(C)cc1C(=O)NCC1Cc2cc(C)cc(-c3ccccc3C(=O)OC)c2O1 (centres undefined)	EPAC2 ant val inconclusive
N[C@H](C(=O)O)[C@@H](O)c1ccc(O)c(O)c1	EPAC2 ant val 79µM, EPAC1 agonist inconclusive
O=C(O)C1=CC(=C(c2ccc(O)c(C(=O)O)c2)c2ccc(O)c(C(=O)O)c2)C=CC1=O	EPAC2 ant val 39.8µM!, EPAC1 agonist inconclusive
COCC(=O)Nc1cc(C(=O)N2CCC(c3ccccc3)CC2)cc2nc(-c3ccccc3)n(C)c12	EPAC2 ant val inconclusive
Nc1c2ccccc2nc2ccccc12 (tested in a mixture with another compound)	EPAC2 ant val 79µM
CCCCCCCC(=O)CC[C@@H]1[C@@H](C/C=C\CCCC(=O)OC(C)C)[C@@H](O)C[C@H]1O	EPAC2 ant val inconclusive
Nc1ncnc2c1nc(Br)n2C1OC2COP(=O)(O)O[C@@H]2C1O (some centres undefined)	EPAC2 ant val 1.26µM, EPAC1 agonist 0.447µM
O=C(c1cscn1)N1CCOc2ccc(CN3CCC(Oc4cccnc4)CC3)cc2C1	none
CCC(=O)O[C@]1(C(=O)CCl)[C@@H](C)C[C@H]2[C@@H]3C[C@H](F)C4=CC(=O)C=C[C@]4(C)[C@@]3(F)[C@@H](O)C[C@@]21C	EPAC2 ant val inconclusive
NCCc1ccc(O)c(O)c1	EPAC1 agonist inconclusive
O=C(NCC1Cc2cccc(-c3cnccn3)c2O1)c1ccc2c(c1)OCCO2 (centres undefined)	none
O=C(O)[C@H](O)[C@@H](O)[C@H](O)[C@H](O)CO	none
CCCc1nc(C(C)(C)O)c(C(=O)OCc2oc(=O)oc2C)n1Cc1ccc(-c2ccccc2-c2nn[nH]n2)cc1	none
C[C@@H](O[C@H]1OCCN(Cc2n[nH]c(=O)[nH]2)[C@@H]1c1ccc(F)cc1)c1cc(C(F)(F)F)cc(C(F)(F)F)c1	EPAC2 ant val 50µM
CO[C@@H]1[C@H](OC(=O)/C=C/C=C/C=C/C=C/C(=O)O)CC[C@]2(CO2)[C@H]1[C@@]1(C)O[C@@H]1CC=C(C)C	none
COc1cccc(Nc2ncc3nc(-c4cc(F)cc(F)c4)c(=O)n(CCC#N)c3n2)c1	EPAC2 ant val inconclusive, EPAC1 agonist 112µM
CC(=O)[C@]1(O)Cc2c(O)c3c(c(O)c2[C@@H](O[C@H]2C[C@H](N)[C@H](O)[C@H](C)O2)C1)C(=O)c1ccccc1C3=O	EPAC1 agonist 40µM
COC(=O)[C@@]1(C)CCC[C@@]2(C)c3ccc(O)c(C(C)C)c3CCC21 (some centres undefined)	EPAC2 ant val inconclusive
O=C(Oc1ccccc1)N1CCC2(CCCN(c3cccc(-c4ccccc4)c3)C2)CC1	EPAC1 agonist inconclusive
COC(=O)c1c(OCc2cccnc2)cc(=O)n2c1CCN(Cc1cc3c(cc1Cl)OCO3)CC2	none
COc1cccc(C2(CC(=O)N3CCN(c4nonc4C)CC3)CC(=O)N(C3CCCC3)C2=O)c1 (centres undefined)	none
CC(C)=CCC/C(C)=C/CC/C(C)=C/CO	EPAC2 ant val 45µM!
Cn1nccc1C(=O)NCC1CCC2(CCN(Cc3ccc(-c4ccc(Cl)cc4)o3)CC2)O1 (centres undefined)	none
CC1=C(/C=C/C(C)=C/C=C/C(C)=C/C=C/C=C(C)/C=C/C=C(C)/C=C/C2=C(C)C[C@@H](O)CC2(C)C)C(C)(C)C[C@H](O)C1	none
CCOC(=O)C1=C(COCCN)NC(C)=C(C(=O)OC)C1c1ccccc1Cl (centres undefined)	none
CC(=O)N1CCC2(CCCN(c3cccc(-c4ccccc4)c3)C2)CC1	EPAC2 ant val 45µM, EPAC1 agonist 100µM
CCCCC/C=C\C/C=C\C/C=C\C/C=C\CCCCCC(=O)O	none
O=C1CC[C@@H](C(=O)N[C@H]2C[C@@H]2c2ccccc2)N1	none
CC(C)(C)C(=O)OCC(=O)[C@H]1CC[C@H]2[C@@H]3CCC4=CC(=O)CC[C@]4(C)[C@H]3CC[C@]12C	none
CCOC(=O)C1=C(C)NC(C)=C(C(=O)OC)C1c1cccc(Cl)c1Cl (centres undefined)	EPAC2 ant val inconclusive, EPAC1 agonist 56µM!
CC[C@@]1(O)C[C@H](O[C@H]2C[C@H](N(C)C)[C@H](O[C@H]3C[C@H](O)[C@H](O[C@H]4CCC(=O)[C@H](C)O4)[C@H](C)O3)[C@H](C)O2)c2c(cc3c(c2O)C(=O)c2c(O)cccc2C3=O)[C@H]1C(=O)OC	none
CC(C)c1c(C(=O)NC(c2cccnc2)C(F)(F)F)cnn1-c1nccc(-c2cccs2)n1 (centres undefined)	EPAC2 ant val inconclusive
CSc1ccccc1C(=O)NCc1nc(-c2cccc(NC(=O)c3ccoc3C)c2)oc1C	none
C=C1CCC(O)C/C1=C\C=C1/CCCC2(C)C1CCC2C(C)/C=C/C(C)C(C)C (centres undefined)	EPAC2 ant val 50µM
CN(C)c1ncnc2ccc(-c3ccoc3)cc12	none
O=S1(=O)CCOC[C@H](CC2CCCCC2)N1Cc1ccccc1F	EPAC2 ant val inconclusive
CNc1cc(OC)c(C(=O)N[C@H]2CCN(Cc3ccccc3)[C@H]2C)cc1Cl	EPAC2 ant val inconclusive
Cc1ccc2c(/C=C/c3c[nH]c4ccccc34)ccnc2c1C	EPAC1 agonist 100µM
O=C(Nc1ccc(C(=O)Nc2ccc(C(=O)Nc3ccc(S(=O)(=O)O)c4cc(S(=O)(=O)O)cc(S(=O)(=O)O)c34)cc2)cc1)Nc1ccc(C(=O)Nc2ccc(C(=O)Nc3ccc(S(=O)(=O)O)c4cc(S(=O)(=O)O)cc(S(=O)(=O)O)c34)cc2)cc1	EPAC2 ant val 22µM
Cc1nc2ccccn2c(=O)c1CCN1CCC(C(=O)c2ccc(F)cc2)CC1	none
CCOC(=O)CCC(=O)O[C@H]1[C@H](O[C@@H]2[C@@H](C)[C@H](O[C@H]3C[C@@](C)(OC)[C@@H](O)[C@H](C)O3)[C@@H](C)C(=O)O[C@H](CC)[C@@](C)(O)[C@H](O)[C@@H](C)C(=O)[C@H](C)C[C@@]2(C)O)O[C@H](C)C[C@@H]1N(C)C	none
CN(Cc1ccco1)c1ncnc2ccc(-c3ccc4c(c3)OCO4)cc12	EPAC2 ant val 35µM
COC(=O)c1cc(CNC(=O)c2cccc(F)c2)cc(NC(=O)c2ccccc2OC)c1	none
C=C1C(=C/C=C2\CCC[C@]3(C)[C@@H]([C@H](C)/C=C/[C@@H](O)C4CC4)CC[C@@H]23)C[C@@H](O)C[C@@H]1O	none
COC(=O)C1=C(C)NC(COC(N)=O)=C(C(=O)OC(C)C)C1c1cccc(Cl)c1Cl (centres undefined)	EPAC2 ant val 50µM, EPAC1 agonist inconclusive
CCOC(=O)N1CCC(=C2c3ccc(Cl)cc3CCc3cccnc32)CC1	EPAC2 ant val 35µM!
COc1ccccc1CNc1ccnc(-c2cccc(C#N)c2)n1	EPAC2 ant val inconclusive
